From the supplement of paper PMC3334620
The full ranking holds about 33,000 sequences; the median of “E-score (-0.5 to 0.5)” is about -0.043, and the highest 2% start at about 0.37. This excerpt belongs to a sample that is enriched for the highest values.

Each sequence was assayed against T1, Upc2 (UniProt Q12151) (assay: PBM E-score (8-mer binding enrichment) (E-score (-0.5 to 0.5)); higher = stronger / more preferred TF binding). Conditions: protein concentration: 200 nM; construct: GST-full length.
T1 sequence: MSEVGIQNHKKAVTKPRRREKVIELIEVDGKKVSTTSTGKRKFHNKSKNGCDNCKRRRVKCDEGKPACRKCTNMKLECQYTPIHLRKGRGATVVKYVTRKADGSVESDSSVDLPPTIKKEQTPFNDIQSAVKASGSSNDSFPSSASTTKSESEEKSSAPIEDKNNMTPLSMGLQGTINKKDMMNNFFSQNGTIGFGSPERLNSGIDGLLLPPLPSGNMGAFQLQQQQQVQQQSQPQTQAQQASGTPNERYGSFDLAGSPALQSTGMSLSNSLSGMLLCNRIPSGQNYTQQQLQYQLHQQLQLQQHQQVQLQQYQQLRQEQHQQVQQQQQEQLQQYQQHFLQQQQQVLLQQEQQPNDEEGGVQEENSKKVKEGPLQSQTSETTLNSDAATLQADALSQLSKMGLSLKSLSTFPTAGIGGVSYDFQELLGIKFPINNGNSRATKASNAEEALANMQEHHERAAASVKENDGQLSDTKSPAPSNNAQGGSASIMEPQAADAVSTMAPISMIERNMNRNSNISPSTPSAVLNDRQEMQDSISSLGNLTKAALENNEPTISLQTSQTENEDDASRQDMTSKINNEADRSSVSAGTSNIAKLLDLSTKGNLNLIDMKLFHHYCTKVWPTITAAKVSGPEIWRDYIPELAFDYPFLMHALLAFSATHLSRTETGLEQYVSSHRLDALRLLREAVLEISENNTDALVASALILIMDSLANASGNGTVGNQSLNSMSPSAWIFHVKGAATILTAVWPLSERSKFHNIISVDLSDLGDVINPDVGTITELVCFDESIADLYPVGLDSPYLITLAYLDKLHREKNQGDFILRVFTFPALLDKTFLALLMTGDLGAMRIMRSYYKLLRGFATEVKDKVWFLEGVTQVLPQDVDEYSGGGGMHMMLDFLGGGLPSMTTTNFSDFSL
Outline: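 GST-tagged yeast TFs (full-length or DNA-binding domain) were made by PURExpress in vitro transcription/translation and applied at about 100-200 nM to universal all-10-mer Agilent arrays. The arrays were made double-stranded by primer extension, on fresh or once-stripped slides. Bound protein was detected with fluorescent anti-GST, and scans were normalised with masliner. Each ungapped eight-base word, pooled with its reverse complement, received an E-score (modified Wilcoxon-Mann-Whitney statistic) from the Universal PBM Analysis Suite.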

In order of rising “PBM E-score” value:
1. ACTTCTGA  -0.307
2. CCATAGAA  -0.25
3. ACCCTCGA  -0.244
4. ACCCAACA  -0.221
5. GCTCATCA  -0.195
6. CTATGGAG  -0.173
7. AAAGGCTA  -0.173
8. CTGCTACC  -0.161
9. TCAGAAAA  -0.153
10. ACTCCAAG  -0.152
11. AGACGGGG  -0.147
12. TCAGGCAA  -0.146
13. ACACGGGA  -0.129
14. GGCTGTGA  -0.125
15. ACCCGTCA  -0.119
16. CCACCAGA  -0.0981
17. TAACTGAA  -0.0941
18. GGACGGGA  -0.0849
19. AGTACCGA  -0.0766
20. ACACGGGC  -0.0605
21. CCTTGGAC  -0.0581
22. CTATAATA  -0.055
23. AAAAACTG  -0.0494
24. GACGCTCC  -0.0386
25. ACACGGGG  -0.0346
26. AAACATCG  -0.033
27. ATATAATA  -0.0226
28. CTACGGGC  -0.0221
29. AAACCGTC  -0.0199
30. GTGTCCTA  -0.0178
31. CGCTGCAC  -0.0173
32. AACCAAGG  -0.0086
33. CTTCACGC  0.0017
34. CATACCGC  0.00223
35. CTACGGGA  0.00845
36. CTTCTTAA  0.0092
37. GTTGTTTA  0.0127
38. GCACGGGA  0.0149
39. CGATTGAA  0.0171
40. GATATGGA  0.047
41. ACGTAGCA  0.0515
42. ACACGCTC  0.0594
43. AACCTCGA  0.0605
44. AACCTCGC  0.0636
45. CCGTAGCA  0.0702
46. CGCCGTAG  0.0712
47. GCGTAGAA  0.0848
48. ACAACACT  0.0862
49. GGTACCGA  0.0871
50. ACCCTCGC  0.0921
51. AACGTTGA  0.0964
52. AGTACCGC  0.1
53. TATTCACA  0.101
54. CTCCTTAC  0.112
55. CCGTAGAA  0.118
56. CGGGGCAG  0.131
57. ACTGTGCG  0.134
58. ATATGGTA  0.158
59. ACCATTAC  0.17
60. TATCGCGA  0.182
61. CCCGTTTC  0.197
62. ATATAAGA  0.22
63. GTAAAGCA  0.223
64. ACCGTTTC  0.244
65. CTATAAGA  0.247
66. GCCGTTAA  0.292
67. GCCGTTCA  0.31
68. AAGCGTAT  0.33
69. ACCGTTTG  0.333
70. AGCCGTAC  0.346
71. CACGTTTA  0.363
72. AACCTCGT  0.372
73. GTATAATA  0.375
74. ATACGGGA  0.382
75. GTACGGGA  0.389
76. GGCCGTAC  0.389
77. TCGTAGAA  0.39
78. TCGTAGCA  0.39
79. GTATAAGA  0.395
80. CGTACCGA  0.398
81. ATACGGGG  0.411
82. CGTACCGC  0.416
83. ACCCTCGT  0.419
84. ATACGGGC  0.426
85. CCCGTTTA  0.456
86. ACCGTTTA  0.458
87. GCCGTTTA  0.465
